# Compound activity as filed in PubChem BioAssay.
# In the library only some 3.4% were active in any assay of this set; here they are far more common.
# ssDAF12 agonist: S. stercoralis DAF-12 activation, primary screen | HEK293 ssDAF-12/GRIP1 lit1-tk-luc reporter, luminescence; % of 3 µM dafachronic acid response | activation, % at 6.8 µM | 370,000 compounds, 1% hits | AID 652126;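 active = activation above the mean over all tested compounds plus 3 SD, cut at about 0.9% in these data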;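 also: 0% = DMSO-only wells and 100% = 3 µM delta7-dafachronic acid wells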
# APP 5'UTR act: activates APP 5'UTR luciferase reporter; SH-SY5Y APP 5'UTR luciferase reporter, luminescence; zero percent = DMSO vehicle wells; activation, % at 2 µM; 190,000 compounds, 1% hits; AID 1276;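 active = activation above a set limit, based on mean plus 3 SD of controls, cut at about 140% in these data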
# NF-kB neuron act: raises NF-kB expression in human neuronal cells. NF-kB reporter expression; hits give high values. fold change at 12.5 µM. 190,000 compounds, 1.6% hits; in the data active = fold change above about 3.3
# hgDAF12 agonist: activates the H. glycines DAF-12 receptor ligand-binding domain | HEK293 GAL4-hgDAF12 UAS-luciferase reporter, agonist luminescence; normalized to butyrate control | activation, % at 6.8 µM | 370,000 compounds, 1.8% hits;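 active = activation above a cutoff set at the mean of all screened compounds plus 3 SD, cut at about 10% in these data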;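 also: 0% = DMSO wells and 100% = sodium butyrate wells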
# hcDAF-12 act: activators of H. contortus DAF-12 nuclear receptor. HEK293 hcDAF-12 lit1-tk-luc reporter, luminescence; 0% DMSO, 100% Δ7-dafachronic acid. activation, % at 6.8 µM. 370,000 compounds, 1.4% hits. AID 652067;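 active = activation above the mean of all tested compounds plus 3 SD, cut at about 5.5% in these data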;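 also: 100% = response to 3 µM Δ7-dafachronic acid high control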
# LXRb hcDAF ctr: activates human LXR-beta, counter-screen for hcDAF-12 agonists | shares compounds with hcDAF-12 act | HEK293 Gal4-LXR tk-luc reporter, luminescence, 24 h; normalized: DMSO 0%, positive control 100% | activation, % at 6.8 µM | 3,400 tested, under 10 active;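 active = mean percent activation of the reporter above a cutoff set as the average over tested compounds plus their standard deviation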
# Target sequence (P55055 whole entry, looked up, the tested form may be a part): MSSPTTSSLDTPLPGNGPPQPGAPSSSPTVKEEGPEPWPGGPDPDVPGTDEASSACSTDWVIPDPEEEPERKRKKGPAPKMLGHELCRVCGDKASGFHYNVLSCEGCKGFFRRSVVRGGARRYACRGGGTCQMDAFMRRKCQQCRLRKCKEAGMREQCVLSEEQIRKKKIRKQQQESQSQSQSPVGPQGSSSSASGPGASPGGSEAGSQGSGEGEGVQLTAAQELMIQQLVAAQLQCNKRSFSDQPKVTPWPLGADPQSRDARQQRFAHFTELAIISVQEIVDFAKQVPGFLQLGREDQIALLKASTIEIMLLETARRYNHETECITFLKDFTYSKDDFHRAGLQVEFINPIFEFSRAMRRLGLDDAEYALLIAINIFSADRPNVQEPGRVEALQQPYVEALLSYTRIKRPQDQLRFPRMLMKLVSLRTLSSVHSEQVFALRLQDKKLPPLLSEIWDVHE
# hcDAF12 ag: confirmation of H. contortus DAF-12 agonists. shares compounds with hcDAF-12 act. HEK293 hcDAF-12 lit1-tk-luc reporter, luminescence; % of Δ7-dafachronic acid response. AID 743032. 3,400 compounds, 61% hits. activation, % at 6.8 µM;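 active = mean activation across triplicate tests above the threshold derived from the earlier primary screen, cut at about 5.5% in these data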;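 also: 0% = DMSO only wells and 100% = 3 µM Δ7-dafachronic acid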
# Starred values were filed as active, the others as inactive; . = no result given.
SMILES,ssDAF12 agonist,APP 5'UTR act,NF-kB neuron act,hgDAF12 agonist,hcDAF-12 act,LXRb hcDAF ctr,hcDAF12 ag
CCCNC(=O)N1[C@@H](CO)[C@H](c2ccc(C3=CCCC3)cc2)[C@@H]1CN(CC)S(=O)(=O)c1ccccc1[N+](=O)[O-],-2,.,.,-2,-3,.,.
CCCCCCNC(=O)C1CSCCS(=O)(=O)N1Cc1ccc(C)cc1 (configuration not stated),-1,.,.,-1,0,.,.
O=C(/C=C/Nc1ccc(F)c(Cl)c1)c1ccco1,1.7*,96,2.9,9,8.8*,1,12*
COc1cccc2cc(C(=O)Nc3ccccc3C)/c(=N/O)oc12,1,.,.,8,9.2*,0,6.3*
CC(C)(C)c1ccc(-c2noc(CCC(=O)NC3CC3)n2)cc1,-3,.,.,-12,-7,.,.
CCCC#Cc1ccc2c(c1)COc1c3ccccc3nn1-2,2.6*,.,.,17*,11*,2,12*
CCOC(=O)Cc1csc(NC(=S)NC(=O)c2ccccc2)n1,-2,14,0.93,3,-3,.,.
O=c1c2ccccc2[nH]c(=S)n1CCc1ccccc1,0,48,1.3,10,8.1*,0,5.7*
COC(=O)[C@]12C[C@H](CC(=O)N3CCCCC3)C(=O)N(Cc3cccc4ccccc34)C1=C[C@H](COCc1ccccc1)O[C@@H]2C,0,.,.,-2,-3,.,.
COc1ccccc1C(=O)NNC(=O)C1CC=CCC1 (configuration not stated),4.0*,.,.,3,7.2*,0,7.2*
O=C(NCC(c1ccccc1)c1ccccc1)[C@H](Cc1c[nH]c2ccccc12)NC1(C(=O)NC2CCCCC2)CCCC1,-2,.,.,-1,1,.,.
O=C1c2ccccc2C(=O)C1c1ccc2ccccc2n1,4.4*,129,1.2,20*,24*,2,21*
COc1ccc(Cl)cc1-c1nc(-c2ccc(Br)o2)no1,1,-5,1.2,4,8.2*,0,8.8*
Brc1ccc(-c2nc(N/N=C/c3cccnc3)c3ccccc3n2)cc1,1.6*,-10,1.3,13*,11*,2,14*
Cc1ccccc1CNC(=O)Nc1ccc(Cl)cc1,-1,.,.,3,0,.,.
Cc1ccc(S(=O)(=O)CCC(=O)N2CCc3ccccc32)cc1,1,-6,1.1,2,6.8*,0,4
CN1N=C(/C=C/c2ccccc2)CCC1=O,-1,58,1.8,3,1,.,.
O=C(N/N=C/c1ccc2c(c1)OCO2)c1ccc2c(c1)OCO2,0,.,.,5,4,.,.
NC(=O)c1c(NC(=O)c2ccccc2)sc2c1CCC2,2.1*,.,.,15*,16*,2,19*
CN(Cc1ccccc1)C(=O)OCc1cn(Cc2cc(F)cc(F)c2)nn1,-1,.,.,-1,2,.,.
O=C(/C=C/Nc1ccc(F)cc1F)c1cccs1,2.4*,107,3.8*,21*,12*,1,15*
O=C(Nc1ncccn1)c1cccc(F)c1,0,.,.,8,7.0*,0,1
Cc1ccc(NC(=S)NNC(=O)CSc2nc3ccccc3c(=O)n2-c2ccc(Cl)cc2)cc1,-1,.,.,-1,-1,.,.
CN(C)S(=O)(=O)c1ccc(C(=O)Oc2ccccc2)cc1,-1,13,1.2,2,12*,0,1
Cc1ccc(-c2nc3cc(C)c(Br)c(C)n3c2CC2CCCCC2)cc1,1.7*,.,.,7,7.7*,0,4
SMILES,ssDAF12 agonist,APP 5'UTR act,NF-kB neuron act,hgDAF12 agonist,hcDAF-12 act,LXRb hcDAF ctr,hcDAF12 ag
Cc1ccc(CSc2nnc(-c3ccncc3)n2C)cc1,-1,10,1.1,-1,-2,.,.
Cc1cnc(NC(=O)Nc2ccc(OCc3ccccc3)cc2)c(Br)c1,0,.,.,6,7.3*,0,2
O=C(Nc1nc2c(ccc3ccccc32)s1)c1ccco1,1,61,1.6,3,6.7*,1,4
COc1ccccc1C(=O)NNC(=O)c1ccc(F)cc1,0,15,2.3,10,9.3*,1,6.8*
Cn1cc(-c2nnc(-c3ccccc3)o2)c2ccccc21,1.3*,130,5.2*,17*,7.9*,2,18*
Brc1cccc(-c2nc3c4ccccc4ccn3c2Cc2ccccc2)c1,1.0*,.,.,1,7.2*,0,7.4*
CCCCNC(=O)c1cc(-c2ccc(OC)c(OC)c2)on1,-1,-6,1.4,6,0,.,.
CCCCn1c2ccc(C)cc2c2nnc(SCCN3CCCCC3)nc21,-2,.,.,-1,-3,.,.
C[C@H]1[C@H](NC(=O)c2ccc(C(F)(F)F)cc2)CC[C@@]23CCCN2C(=O)CCC[C@@H]13,-2,.,.,2,-1,.,.
O=C(Nc1cccc(C(=O)O)c1)Nc1cccc2ccccc12,1,.,.,4,4,.,.
Cc1ccsc1/C=N/Nc1nc2ccccc2s1,5.5*,232*,11*,20*,21*,2,23*
COc1ccc(CCNC(=O)c2cc3c(C)nn(-c4ccccc4)c3s2)cc1OC,-1,.,.,-3,-4,.,.
Cc1ccccc1-c1nnc(CS(=O)(=O)c2ccccc2)o1,1.5*,.,.,12*,6.8*,1,7.0*
COC(=O)[C@]1(Cc2ccccc2)NC=C(C(=O)c2ccc(F)cc2)[C@@H]1c1ccccc1,-1,.,.,1,-1,.,.
CN1CCCN(C(=O)CSc2nnc(-c3cccnc3)n2C2CCCCC2)CC1,-1,.,.,-3,3,.,.
Cc1cc(O)c(C(=O)/C=C/c2ccccc2O)c(=O)o1,1,.,.,5,6.8*,0,3
O=C(NNc1nc2ccccc2o1)c1ccccc1,0,.,.,11*,8.2*,1,4
COc1cccc(-c2nc(-c3ccccc3)no2)c1,2.0*,128,7.3*,19*,9.4*,2,15*
COc1cc(C(NC(=O)C(F)(F)F)C2CCCC=C2c2ccccc2)cc(OC)c1OC (configuration not stated),-1,.,.,1,0,.,.
COc1cccc(CNC(=O)C2CCN(c3nc(OC)nc(OC)n3)CC2)c1,-1,.,.,1,-3,.,.
O=C(Nc1nc2c(F)cc(F)cc2s1)c1ccco1,0,.,.,12*,9.1*,1,5
Cc1ccc(S(=O)(=O)Nc2nc3ccccc3s2)cc1,0,8,0.91,2,3,.,.
O=C(O)CCCC(=O)Nc1ccc(OCc2nc3ccccc3s2)cc1,1,17,1.3,10,4,.,.
Cc1cccc(/C=N/c2sc3c(c2C#N)CCN(Cc2ccccc2)C3)c1O,1,-8,0.97,0,14*,0,6.7*
